HPGD inh = blocks human HPGD enzyme activity | hit rate 4.3% among 150,000 | purified HPGD, NADH fluorescence kinetic, PGE2 substrate | Potency, µM, for inactives: at the highest dose activity change, negative = inhibition, most hits filed as inhibitors; further: potency means the concentration at half of the fitted maximal effect
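NADH formation kinetics: reaction with 30 uM PGE2 and 1 mM NAD+ (final), 20 nM enzyme, Tris-HCl pH 8 with Tween 20, after 15 min compound preincubation at room temperature. Fluorescence change, last versus first of five reads.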
LMNA splice mod = LMNA splicing modulation; HeLa LMNA splicing GFP/RFP minigene ratio, 48 h; Potency, µM (series often up to 46.1 µM), without a hit: at the top dose ratio change, negative = inhibition, actives largely listed as inhibitors; hit rate 0.01% among 200,000; active means well fitted inhibition curve with a large enough effect in the signal ratio, with a control signal flat, not every such curve was filed as active; inconclusive means small, poorly fitted or top-dose-only effect, or effect the other way, or a change in a side signal; the % refers to the signal ratio; further: potency means the concentration at half of the fitted maximal effect
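S3 HeLa cells stably expressing lamin A-EGFP splicing minigene plus DsRed2, 600 cells/well, 48 h compound exposure at 37C. Laser-scanning cytometry; analysed as GFP (500-530 nm)/RFP (575-640 nm) total intensity ratio; 0.5% DMSO vehicle.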
ALDH1A1 block = inhibitors of human aldehyde dehydrogenase 1A1; P00352; Purified ALDH1A1, NADH fluorescence, propionaldehyde substrate; Potency, µM (series often up to 75.3 µM), for the others: top-dose activity, negative = inhibition, hits mostly inhibitors; hit rate 7.3% among 220,000;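 further: potency means the concentration at half of the fitted maximal effect; plate controls were no enzyme wells and a reference inhibitor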
ALOX12 inhib = 12-hLO (ALOX12) enzyme inhibition; purified 12-hLO, xylenol orange hydroperoxide absorbance; Potency, µM (highest dose often 57.1 µM), for the others: at the highest dose activity change, negative = inhibition, most hits filed as inhibitors; hit rate 0.12% among 150,000; AID 1452; active means well fitted inhibition curve with a large enough effect; inconclusive means small, poorly fitted or top-dose-only effect; further: potency means the concentration at half of the fitted maximal effect; nearly all actives have a fitted effect of over 55% in size
Target sequence (P18054 whole entry, looked up): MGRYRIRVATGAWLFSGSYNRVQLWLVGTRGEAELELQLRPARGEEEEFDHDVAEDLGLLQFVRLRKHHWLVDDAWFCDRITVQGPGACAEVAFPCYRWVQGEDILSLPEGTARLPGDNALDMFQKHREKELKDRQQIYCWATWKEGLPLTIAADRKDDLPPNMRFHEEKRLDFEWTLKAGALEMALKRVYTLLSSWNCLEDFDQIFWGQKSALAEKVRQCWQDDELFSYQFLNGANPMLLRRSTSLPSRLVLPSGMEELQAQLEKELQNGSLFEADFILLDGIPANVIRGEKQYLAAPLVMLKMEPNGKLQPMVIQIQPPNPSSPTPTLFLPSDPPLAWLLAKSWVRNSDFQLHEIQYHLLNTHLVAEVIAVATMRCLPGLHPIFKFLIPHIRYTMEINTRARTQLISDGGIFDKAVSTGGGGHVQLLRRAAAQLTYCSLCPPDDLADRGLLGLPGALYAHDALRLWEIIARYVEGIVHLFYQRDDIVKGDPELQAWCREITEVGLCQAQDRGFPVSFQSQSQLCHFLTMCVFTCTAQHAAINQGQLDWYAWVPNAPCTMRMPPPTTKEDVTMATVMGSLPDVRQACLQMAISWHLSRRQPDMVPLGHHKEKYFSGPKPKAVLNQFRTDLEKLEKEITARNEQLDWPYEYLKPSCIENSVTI
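150 nM 12hLO, 25 mM Hepes pH 7.0 + 0.01% Triton X-100; cpd preinc 15 min RT; 40 uM arachidonic acid, 30 min RT; Fe-XO 30 min; A573/A405 ratio as read-out.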
PNC inhibitor = inhibitors of perinucleolar compartment assembly; activity change (PNC), negative = inhibition, % at 10 µM; hit rate 3.1% among 140,000; AID 2417; PC3M PTB-GFP, PNC prevalence imaging, 16 h; active compounds read low;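 active means readout at or below -70, meaning at least 70% loss of cells showing the perinucleolar compartment, a nuclear body marking cancer cells; inconclusive means readout between -30 and a set limit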;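 further: plate controls were DMSO wells for no effect and camptothecin positive control wells for full effect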
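PC3M cells stably expressing PTB-GFP, 750–1000 cells/well, treated 16 h at 37 °C with compound (23 nl of library stock), in duplicate. After paraformaldehyde fixation and Hoechst stain, imaged at 20x; PNC prevalence scored by image analysis.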
* marks the source's active call; other numbers are inactive results; ? = inconclusive; / = not tested or not shown; [ ] = dose if it differs, or a comment. Hits are enriched below; roughly 10% of the tested compounds scored in any of these assays. Unless noted, the call rests on the fitted dose curve; in most records, active means well fitted inhibition curve with a large enough effect (not every such curve was filed as active); inconclusive means small, poorly fitted or top-dose-only effect, or another doubt; inactive means no such curve, though single readings can be large or run the other way. Unless noted, on the % scale 0 is the no-effect control and ±100 the full control effect.

SMILES	HPGD inh	LMNA splice mod	ALDH1A1 block	ALOX12 inhib	PNC inhibitor
C=CCN1C(=O)C(Cc2ccc(Br)cc2)S/C1=N\N=C\c1ccco1 (stereo unspecified)	-2.8%	9.7%	?	-3.6%	-27.1
O=C(COc1ccccc1-c1ccccc1)NCc1ccco1	/	5.9%[46 µM]	7.08µM*	/	/
Cc1ccc(NC(=O)COC(=O)Cn2cnc3ccccc32)cc1S(=O)(=O)N(C)C	-2.1%	5.7%	14.1µM*	4.6%	43.9
CCOC(=O)CSc1nnc(-c2ccco2)n1-c1ccccc1	31.6µM*	-3.4%	1.58µM*	0.6%	13.3
CCNC(=S)Nc1cc(-c2ccc(Cl)cc2)[nH]n1	/	/	1.26µM*	/	/
COc1ccc(-c2csc(NNC3=NCCCCC3)n2)cc1	/	-19.3%[46 µM]	12.6µM*	/	/
Cc1cc(-c2ccccc2)n(-c2cc(N/N=C/c3ccccc3O)ncn2)n1	-11.9%	?	9.3%	-1.1%	-90.6*
Cc1ccc(CNC(=O)C2CCN(S(=O)(=O)c3cccs3)CC2)o1	-24.6%	-8.9%	14.1µM*	-4.5%	?
COC(=O)CN1C(=O)C(O)(CC(=O)c2ccc(C)o2)c2ccccc21 (stereo unspecified)	4.7%	-3.4%	7.94µM*	-0.2%	45.9
CCCNC(=S)Nc1ccc(F)cc1F	/	/	0.1%	/	/
CCCNC(=O)c1nnsc1S(=O)(=O)c1ccc(Cl)cc1	/	?	20µM*	/	/
CCOC(=O)c1cnc(SCC(=O)Nc2sc(C)c(C)c2C#N)nc1N	-6.4%	6.3%	31.6µM*	-1.6%	26.3
N#Cc1c(-c2ccc(F)cc2)cc(-c2cccnc2)nc1N	?	3.9%	?	-1.0%	-88.9*
O=C(O)CCC(=O)Nc1ccc(C(=O)OC2CCCCC2)cc1	-24.1%	-0.1%	-11.9%	3.6%	33.3
CCN1CCCC1Cn1c(-c2ccccc2)nc2c(NCc3ccccc3)nc(C)nc21 (stereo unspecified)	?	/	?	-2.7%	/
CCN1CCN(C(=O)Nc2cccc(C(F)(F)F)c2)CC1	-2.1%	15.1%	2.2%	1.1%	-123.3*
CC(=O)Nc1cccc(NC(=O)CSc2nnnn2C(C)C)c1	-3.2%	-4.5%	14.1µM*	0.1%	?
CCCOc1ccc(NC(=O)C2CC(=O)N(C(C)C)C2)cc1 (stereo unspecified)	/	7.6%	-1.9%	0.6%	23.2
COc1cc(/C=N/NC(N)=S)ccc1OCC(=O)Nc1ccc(C)c(C)c1	?	?	?	-18.8%	9.5
O=C(c1ccc2c(c1)OCCO2)N1CCN(c2ccc([N+](=O)[O-])cc2)CC1	/	/	14.1µM*	/	/
CC(C)c1nn2c(=O)cc(COC(=O)c3ccccc3NC(=O)COc3ccccc3)nc2s1	/	10.2%[46 µM]	/	/	/
Cc1cc(N2CCOCC2)ccc1/C=C1\SC(=O)N(C(C)C)C1=O	-17.1%	-3.3%	5.01µM*	2.2%	13.4
CCOC(=O)C1CCCN(Cc2ccc3c(c2)OCO3)C1 (stereo unspecified)	6.0%	-4.3%	12.6µM*	-6.0%	11.4
Cc1cccc(OCc2nnc(N)s2)c1C	-4.3%	9.8%	-0.5%	-1.9%	-20.3
O=C(c1ccco1)N1CCN(C(=O)C(c2ccccc2)c2ccccc2)CC1	-3.1%	-14.2%	-8.1%	-6.2%	-2.8
SMILES	HPGD inh	LMNA splice mod	ALDH1A1 block	ALOX12 inhib	PNC inhibitor
CCN1CCN(Cc2nc(N)nc(Nc3ccc(C)c(C)c3)n2)CC1	-6.8%	-3.5%	-11.8%	9.0%	-0.7
O=C(NCCC1=CCCCC1)c1ccc2c(c1)ncn2-c1ccc(F)c(F)c1	/	-10.8%[46 µM]	/	/	/
CCCSC1=N/C(=C\C=C\c2ccco2)C(=O)S1	-27.6%	?	28.2µM*	?	13.6
O=C1CCCC2=C1C(c1ccc(OS(=O)(=O)c3ccc(Cl)cc3)cc1)C1=C(CCCC1=O)O2	-15.0%	1.8%	?	-2.4%	50.8
Cc1nn2c(=O)cc(COC(=O)c3ccccc3NC(=O)C(C)C)nc2s1	/	7.7%[46 µM]	/	/	/
COc1ccccc1N1CCN(C(=O)c2cc3c(=O)n(Cc4cccs4)ccc3nc2C)CC1	/	-10.0%[46 µM]	/	/	/
O=[N+]([O-])c1ccc(Cl)cc1N1CCCCC1	/	9.0%[46 µM]	17.8µM*	/	/
CC(C)c1onc(C(=O)N2CCOCC2)c1[N+](=O)[O-]	/	/	0.1%	/	/
CC1CN(CC(=O)NN=C(c2ccccc2)c2ccccc2)CC(C)O1 (stereo unspecified)	/	/	1.4%	/	/
COc1ccc(N2CCN(C(c3ccccc3F)c3sc4nc(-c5ccco5)nn4c3O)CC2)cc1 (stereo unspecified)	/	0.0%[46 µM]	/	/	/
O=c1nc2c(O)cccn2c2c1c(=O)[nH]c1ccccc12	?	?	20µM*	-3.6%	?
O=C(CSc1nnc(CN2CCOCC2)n1-c1ccccc1)N1CCc2ccccc21	-0.5%	1.1%	7.94µM*	1.0%	-3.2
Cc1ccc(-c2nnc3ccc(SCC(=O)N4CCCc5ccccc54)nn23)cc1	-13.2%	5.8%	?	0.0%	15.9
COc1ccc(C)cc1NC(=O)Nc1ccccc1OCc1cc(=O)n2ccccc2n1	/	17.4%[46 µM]	/	/	/
COc1cc(/C=N/NC(=O)c2ccc(O)cc2)ccc1Oc1ccc([N+](=O)[O-])cn1	22.4µM*	-27.7%	17.8%	-8.4%	?
N#CC1=C2SCC(O)(c3ccccc3)N2C(=O)CC1c1cccs1 (stereo unspecified)	/	?	0.0355µM*	-18.6%	-88.6*
COc1cccc(OC)c1C(=O)N1CCN(c2ccccn2)CC1	?	7.4%	?	-1.0%	?
Cc1ccccc1C(=O)N1c2ncnn2C2(CCCCC2)[C@@H]2CCCC[C@@H]21	/	-8.9%[46 µM]	/	/	/
Oc1ccc(Cl)cc1C=Nc1ccccc1Br	-4.8%	-11.0%	17.9%	-6.2%	25.5
CCCCOc1cccc(C(=O)N(Cc2ccc(C)o2)c2ccccn2)c1	/	3.3%[46 µM]	/	/	/
CN(C)CC(C(=O)c1ccccc1)c1ccccc1 (stereo unspecified)	-2.5%	?	-3.2%	-4.3%	?
COC(=O)CCC(=O)Nc1sc(C)c(C)c1C(N)=O	14.1µM*	1.7%	12.6µM*	-7.6%	14.4
O=C(Nc1ccc(Br)cc1)N1CCC(CN2CCCC2)CC1	/	-17.0%[46 µM]	/	/	/
CN1CCN(c2nc(-c3ccccc3)ncc2S(=O)(=O)c2ccccc2)CC1	/	/	14.1µM*	/	/

High-throughput results: PubChem BioAssay, National Center for Advancing Translational Sciences (NCATS)
